The results in this text go back to PubChem BioAssay (NCATS).

Calls of active or inactive are those of the source. Calls come from the whole dose curve; as a rule, active = well fitted cell-killing curve with a large enough effect; inconclusive = small, poorly fitted or top-dose-only effect, or effect the other way; inactive = flat fitted curve, though single readings scatter.

This experiment in a line: MultiTox-Fluor Cytotoxicity Assay - LYMP1-003 - Dead Cells (AID 961).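 Note: cells exposed to compound for 16 h at 37 °C; 0% = DMSO and 100% = tetraoctylammonium bromide; nearly all actives have a fitted effect of over 70% in size.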 The note with it: LYMP1-003 lymphoblastoid cells, dead-cell protease fluorescence; series mostly up to 92.2 µM; cytotoxicity (dead cells): at the top concentration. The text has this:
NIH Chemical Genomics Center [NCGC]
NIH Molecular Libraries Screening Centers Network [MLSCN]
National Institutes of Environmental Health Sciences [NIEHS]
National Toxicology Program [NTP]
We have developed a 1536-well cell-based assay for quantitative high throughput screening (qHTS) against a number of cell lines to determine in vitro cytotoxicity of small molecules. This particular assay uses a human lymphoblastoid cell line (LYMP1-003) purchased from Coriell Institute.
NCGC Assay Protocol Summary:
The MultiTox-Fluor Cytotoxicity Assay (Promega) is a homogeneous method to simultaneously measure the relative number of live and dead cells in culture by detecting changes in cell membrane integrity. There are two fluorogenic peptide substrates in the assay reagent. Viable cells are determined when the cell-permeant substrate (GF-AFC) enters the cell and is cleaved by protease from live cells resulting in liberated fluorophore. This live-cell protease activity restricted to viable cells is proportional to cell number. The dead cells are determined by using fluorogenic cell-impermeant peptide substrate (bis-AAF-R110) which cleaved by dead cell proteases leaking from damaged cell membrane.
Using the MultiTox-Fluor Cytotoxicity Assay, the relative number of dead cells was measured in the lymphoblastoid cell line with complete culture medium following compound treatment for 16 hours. The assay was performed in opaque black Kalypsys 1536-well plates. In the screen, tetraoctylammonium bromide was used as positive control. Library compounds were measured for their ability to cause acute toxicity in the cell line, as reflected by an increase in dead cell protease activity, in a concentration-dependent manner. Data were normalized to the controls for basal activity (DMSO only) and 100% stimulation (15 uM tetraoctylammonium bromide). AC50 values were determined from concentration-response data modeled with the standard Hill equation.
qHTS protocol for MultiTox-Fluor Cytotoxicity assay
[Step] [Parameter] [Value] [Description]
1. Reagent; 5 uL; 2500 lymphoblastoid cells/well
2. Time; 5 hr; 37 C incubation
4. Controls; 23 nL; Tetraoctylammonium bromide 6.4pM to 92 uM
5. Time; 16 hr; 37 C incubation
6. Reagent; 5 uL; MuliTox-Fluor Assay reagent
7. Time; 60 min; Room Temperature
8. Detection; dead-cell fluorescence (Ex/Em=485/520); EnVision plate reader
Keywords: cytotoxicity, lymphoblastoid cell line, fluorescence, NTPHTS, NTPHTS_NCGC, NIEHS, EPA, DSSTox, MLSMR, MLSCN, NIH Roadmap, qHTS, NCGC
For `C=C(C)C1CC=C(C)C(OC(C)=O)C1` (stereo not given), the “cytotoxicity (dead cells)” value was -8.2% (inactive).
The value for `Cc1cccc([N+](=O)[O-])c1C(=O)O` was -14% (inactive); that for `CC(=O)CCc1ccccc1` was -17.8% (inactive).
As to `CCOc1ccc(NC(C)=O)cc1N`, the “cytotoxicity (dead cells)” value was -17.8% (inactive).
With `CCOc1cccc(N)c1` the figure was -3.77% (inactive).
With `CCC(O)C(C)(C)C` (stereo not given) the figure was -1.59% (inactive); with `Nc1cccc(C(F)(F)F)c1`, -10.4% (inactive).
The value for `Cc1ccc2ccccc2c1[N+](=O)[O-]` was -0.83% (inactive); that for `FC(F)(F)c1ccccc1Cl` was -4.69% (inactive); that for `O=C1OC(=O)c2c(Br)c(Br)c(Br)c(Br)c21` was -11.3% (inactive).
Consider `CCCOCC(C)OCC(C)O` (stereo not given), for which the “cytotoxicity (dead cells)” value was -11.1% (inactive).
With `O=[N+]([O-])c1ccc(Cl)cc1Cl` the figure was -12.7% (inactive); with `CCC(C)(C)C`, -9.28% (inactive); with `CCCCCCCN`, -3.32% (inactive).
The value for `CC(C)N=C=NC(C)C` was -9.32% (inactive).
With `Cc1ccc(C(C)(C)C)cc1` the figure was -7.1% (inactive).
For `O=C1CCC(=O)O1`, the “cytotoxicity (dead cells)” value was -0.133% (inactive).
With `COc1ccc(N=[N+]([O-])c2ccc(OC)cc2)cc1` the figure was 8.51% (inactive).
With `c1ccc2c(c1)ccc1ncccc12` the figure was -5.35% (inactive); with `Cc1ccccc1C(=O)O`, -14.1% (inactive); with `Nc1ccccc1[N+](=O)[O-]`, -8.16% (inactive).
With `Nc1cccc(S(=O)(=O)O)c1` the figure was 14.3% (inactive).
Turning to `Nc1ccc(Cl)cc1[N+](=O)[O-]`, the “cytotoxicity (dead cells)” value was -10.9% (inactive).
The value for `CC/C(C)=N/O` was -20.6% (inactive); that for `C=C(C)C(N)=O` was -12.6% (inactive).
In the case of `CCN(C(=O)N(CC)c1ccccc1)c1ccccc1`, the “cytotoxicity (dead cells)” value is 11% (inactive).
The value for `c1ccsc1` was -9.15% (inactive); that for `Cc1ccc(C)o1` was -0.632% (inactive).
In the case of `C=Cc1ccc(C=C)cc1`, the “cytotoxicity (dead cells)” value is -3.21% (inactive).
With `Cc1cccc2sc(N)nc12` the figure was -0.376% (inactive); with `c1ccc(Oc2ccccc2)cc1`, -13.2% (inactive).
The value for `CCCCCCC(=O)O` was -2.78% (inactive); that for `CC(O)CC(C)O` (stereo not given) was -1.35% (inactive); that for `Cc1ccc2nc(-c3ccc(N)cc3)sc2c1S(=O)(=O)O` was -9.14% (inactive).
The value for `O=C(O)CN(CC(=O)O)CC(=O)O` was 3.18% (inactive); that for `Cc1cccc(C)c1O` was -18.2% (inactive); that for `O=[N+]([O-])c1c(Cl)cc(Cl)cc1Cl` was -8.77% (inactive).
As to `C=CCCCCCC`, the “cytotoxicity (dead cells)” value was -3.44% (inactive).
The value for `COc1ccc(N)c(C)c1` was -15.3% (inactive); that for `Cc1ccc(Br)cc1` was 1.02% (inactive).
